# Test results: PubChem BioAssay
# Active and inactive are the calls of the source.
# Tests used:
# [1] = tested on: XIP peptide (Xip251-270) binding; experiment: XIP fragment 251-270 binding compounds – biochemical, small-molecule microarray, fluorescence 635/667 nm, 0.1 µg/mL protein, primary screen (AID 1182); conditions: fluorescent protein binding, 635 nm, higher = more signal, called active from +8 up or from −8 down
# XIP peptide (Xip251-270) = experiment: compounds binding XIP fragment 251-270 – biochemical, small-molecule microarray, fluorescence 635/667 nm, 0.5 µg/mL protein, primary screen (AID 1183); conditions: fluorescence 635 nm, higher = more signal
# [2] = blood-stage malaria parasite viability loss – strain 3D7, DAPI fluorescence, 100 nL, primary screen (AID 1184);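 also: parasites grown inside human red blood cells in medium with human serum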; conditions: P. falciparum 3D7 growth, 3 d, higher = more signal
# [3] = molecular target: Homeobox protein Hox-A13 (Mus musculus) (UniProt Q62424); experiment: disruptors of Hoxa13 oligonucleotide interaction – biochemical, fluorescence polarization, labeled oligonucleotide, primary screen (AID 1185); conditions: Hoxa13:DNA binding, 15 min, higher = more signal, called active from +8 up or from −8 down
# Chain of Homeobox protein Hox-A13 (Mus musculus) (Q62424 whole entry, looked up): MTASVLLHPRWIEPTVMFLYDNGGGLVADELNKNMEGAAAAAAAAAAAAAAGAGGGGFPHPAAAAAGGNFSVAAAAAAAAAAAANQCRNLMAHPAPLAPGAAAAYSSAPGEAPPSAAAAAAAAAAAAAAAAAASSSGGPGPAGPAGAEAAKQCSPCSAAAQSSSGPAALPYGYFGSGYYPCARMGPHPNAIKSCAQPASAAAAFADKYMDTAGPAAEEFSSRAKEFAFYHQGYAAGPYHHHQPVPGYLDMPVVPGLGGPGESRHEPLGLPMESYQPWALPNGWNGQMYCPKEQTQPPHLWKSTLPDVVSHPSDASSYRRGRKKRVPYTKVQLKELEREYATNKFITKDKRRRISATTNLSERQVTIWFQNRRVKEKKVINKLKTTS
SMILES,composite z-score [1],composite z-score (XIP peptide (Xip251-270)),z-score [2],z-score [3]
O=C(NN=C1C[C@@H](O)[C@@H](O)[C@@H]2[C@@H]3C(=O)N(C4CCCCC4)C(=O)[C@@H]3CC[C@H]12)OCc1ccccc1,-0.142 (inactive),0.109,-0.0276,-5.03 (inactive)
COC(=O)C=CCCc1coc(C=CCNC(=O)OC)n1,0.56 (inactive),0.868,-0.92,-2.9 (inactive)
C=Cc1ccc([C@H]2N[C@H](C(=O)O)CC[C@@H]2C)cc1,-0.132 (inactive),-0.0045,2.18,-0.69 (inactive)
CCOC(=O)[C@H](CC(C)C)NC(=O)CCC1CC(OC(=O)NCc2ccc3c(c2)OCO3)CC2(CCCC(COC(=O)NCCCN3CCCC3=O)O2)O1 (stereo partly specified),-0.228 (inactive),0.6,-1.61,-5.69 (inactive)
CCCNC(=O)OC[C@H]1O[C@H](c2ccccc2)C=C[C@@H]1Oc1ccc(OC)cc1,-0.174 (inactive),0.631,0.284,-1.63 (inactive)
COC(=O)[C@@H]1CC[C@H](C)[C@@H](c2ccc(C)cc2)N1C(=O)c1ccc(C=NOC[C@@H](C)[C@H](OCc2ccccc2)C(C)C)cc1,0.0611 (inactive),0.489,-1.87,-4.87 (inactive)
CO[C@@H]1C=CCC(=O)N[C@@H](C)C(=O)OC[C@@H](OC)[C@H](C)CCCC(=O)OC[C@H]1C,-0.203 (inactive),0.111,0.0984,-0.313 (inactive)
O=C1OCCC=C1C(O)CCc1ccccc1 (stereo unspecified),0.321 (inactive),0.716,-0.542,-0.295 (inactive)
COC(=O)CC=C[C@@H](C)[C@@H](C=NO[C@@H]1O[C@H](COC(C)=O)[C@@H](OC(C)=O)[C@H](OC(C)=O)[C@H]1OC(C)=O)OC,-0.865 (inactive),-0.17,-0.0925,-2.16 (inactive)
CO[C@@H]1COC(=O)[C@H](CCSC)NC(=O)CC=C[C@@H](C)COC(=O)CCC[C@H]1C,1.2 (inactive),0.929,-0.766,-2.31 (inactive)
C=CC[C@@H]1C=C[C@H](ON=C(C)CCC(=O)OC[C@H]2O[C@H](c3ccccc3)C=C[C@@H]2Oc2ccc(OC)cc2)[C@@H](CO)O1,0.0195 (inactive),0.595,0.298,-5.41 (inactive)
CC(C)=NO[C@H](C)c1cn([C@H](CO)Cc2ccccc2)nn1,-0.662 (inactive),0.0455,0.28,0.584 (inactive)
COC(=O)C1=C(C)N(Cc2ccccc2)[C@]23O[C@](C(=O)OC)(C(=O)N2[C@@H]1c1ccccc1)C(C(=O)OC)=C3C(=O)OC,1.49 (inactive),0.435,-1.08,-3.67 (inactive)
CCN1C(=O)[C@H]2[C@H]3[C@H](O)[C@H](O)CC(=O)[C@H]3CC[C@H]2C1=O,0.809 (inactive),0.453,1.05,0.0412 (inactive)
CC(C)=CCCC(C)=CCON=C1C[C@@H](O)[C@@H](O)[C@@H]2[C@@H]3C(=O)N(C(C)(C)C)C(=O)[C@@H]3CC[C@@H]12,-0.119 (inactive),0.233,-1.34,-1.09 (inactive)
C[C@@H](c1ccccc1)N1C(=O)[C@H]2[C@H]3[C@H](O)[C@H](O)CC(=O)[C@H]3CC[C@H]2C1=O,-0.286 (inactive),0.251,0.676,0.0632 (inactive)
O=C1C[C@@H](O)[C@@H](O)[C@@H]2[C@@H]3C(=O)N(c4cccc(Oc5ccccc5)c4)C(=O)[C@@H]3CC[C@H]12,0.0532 (inactive),0.111,1.33,-0.14 (inactive)
CC=CC1=C(CO)C(=O)[C@@H]2O[C@@H]2C1=O,3.73 (inactive),0.736,0.908,-3.53 (inactive)
CCC(=O)[C@@]1(O)C(=O)N2C(=C3C(=O)OCC[C@@H]31)N(Cc1ccccc1)C(C)=C(C(=O)OC)[C@H]2c1ccccc1,-0.0955 (inactive),0.177,0.663,-0.219 (inactive)
CO[C@H]1COC(=O)CC=C[C@@H](C)[C@H](OC)COC(=O)[C@@H]2CCCN2C(=O)CC=C[C@@H]1C,0.832 (inactive),0.678,0.095,-0.438 (inactive)
CCOC(=O)[C@H](CC(C)C)NC(=O)CCC1CC(OC(=O)NCc2cccc3ccccc23)CC2(CCCC(COC(=O)NCCOc3ccccc3)O2)O1 (stereo partly specified),0.761 (inactive),0.471,-1.81,-3.36 (inactive)
CO[C@@H]1COC(=O)CC=C[C@H](C)[C@H](OC)COC(=O)[C@H](C)NC(=O)CC=C[C@H]1C,-0.436 (inactive),0.82,-0.382,0.189 (inactive)

SMILES,composite z-score [1],composite z-score (XIP peptide (Xip251-270)),z-score [2],z-score [3]
O=C1C=C[C@@H](O)[C@@H]2[C@@H]3C(=O)N(c4ccc(F)cc4F)C(=O)[C@@H]3CC[C@@H]12,0.25 (inactive),0.165,0.262,0.159 (inactive)
CO[C@H]1COC(=O)[C@@H](C)COC(=O)[C@H](COCc2ccccc2)NC(=O)CC=C[C@H]1C,-0.0299 (inactive),-0.474,-0.386,-1.96 (inactive)
O=C(NN=C1C[C@@H](O)[C@@H](O)[C@@H]2[C@@H]3C(=O)N(C4CCCCC4)C(=O)[C@@H]3CC[C@@H]12)OCc1ccccc1,0.152 (inactive),-0.0414,-0.321,-3.09 (inactive)
CC(C)(C)N1C(=O)[C@H]2[C@H]3[C@H](O)[C@H](O)CC(=NOCc4ccccc4)[C@H]3CC[C@H]2C1=O,0.082 (inactive),-0.112,0.195,-4.16 (inactive)
CCN1C(=O)[C@H]2[C@H]3[C@H](O)[C@H](O)CC(=NNC(=O)OCc4ccc(OC)cc4)[C@@H]3CC[C@H]2C1=O,0.0729 (inactive),-0.225,-0.18,-1.25 (inactive)
CCOC(=O)[C@H](Cc1ccccc1)NC(=O)CCC1CC(OC(=O)NCc2ccc3c(c2)OCO3)CC2(CCCC(COC(=O)NCCC(C)C)O2)O1 (stereo partly specified),0.644 (inactive),0.18,-1.2,-6.91 (inactive)
CCOC(=O)CCN1C(=O)[C@H]2[C@H]3[C@H](O)[C@H](O)CC(=NNC(=O)OCc4ccccc4)[C@@H]3CC[C@H]2C1=O,0.0651 (inactive),0.791,-0.597,0.897 (inactive)
CO[C@H]1COC(=O)[C@@H]2CCCN2C(=O)CC=C[C@@H](C)[C@H](OC)COC(=O)[C@@H](OCc2ccccc2)C=C[C@@H]1C,0.0932 (inactive),0.789,-1.42,-1.53 (inactive)
CC(C)=CCCC(C)=CCON=C1C[C@@H](O)[C@@H](O)[C@@H]2[C@@H]3C(=O)N(C(C)(C)C)C(=O)[C@@H]3CC[C@H]12,-0.007 (inactive),0.427,1.46,0.263 (inactive)
COC(=O)[C@H](C)NC(=O)CCC1CC(OC(=O)NCCc2ccc(F)cc2)CC2(CCCC(COC(=O)NCc3cccc(C(F)(F)F)c3)O2)O1 (stereo partly specified),0.64 (inactive),0.517,-0.506,-6.12 (inactive)
CO[C@@H]1COC(=O)[C@H](CCSC)NC(=O)CC=C[C@@H](C)COC(=O)[C@H](C)NC(=O)CC=C[C@H]1C,-0.665 (inactive),0.909,-0.131,-0.042 (inactive)
CC1O[C@H]2C3=C(C(=O)[C@@H]4O[C@@H]4[C@H]3O)[C@@H]1C1[C@@H](C)OC=C3[C@H](O)C4O[C@@H]4C(=NOCc4ccccc4)[C@]312 (stereo partly specified),-0.319 (inactive),0.563,-0.352,-1.93 (inactive)
O=C1[C@H]2[C@H]3[C@H](O)[C@H](O)CC(=NOCc4ccccc4)[C@@H]3CC[C@H]2C(=O)N1c1ccc(F)cc1F,-0.228 (inactive),0.0159,-0.545,0.941 (inactive)
O=C(C=Cc1ccc2c(c1)OCO2)c1ccc(F)cc1,-0.158 (inactive),0.629,-0.533,0.526 (inactive)
CC(=O)OC[C@H]1OC(ON=CC[C@@H]2C=C[C@H](OC(C)=O)[C@@H](COC(C)=O)O2)[C@H](OC(C)=O)[C@@H](OC(C)=O)[C@@H]1OC(C)=O (stereo partly specified),-0.476 (inactive),0.0849,0.728,-2.22 (inactive)
CC(=O)O[C@H]1C2=CO[C@H](C)[C@H]3[C@H]4C5=C([C@H](O)[C@H]6O[C@H]6C5=O)[C@H](OC4C)[C@@]23C(=O)[C@@H]2O[C@@H]21 (stereo partly specified),0.533 (inactive),-0.406,-1.24,-1.02 (inactive)
CCOC(=O)[C@H](CC(C)C)NC(=O)CCC1CC(OC(=O)NCc2cccc3ccccc23)CC2(CCCC(COC(=O)NCC3CCCCC3)O2)O1 (stereo partly specified),-0.145 (inactive),0.539,-2.01,-4.22 (inactive)
CCOC(=O)[C@H](CC(C)C)NC(=O)CCC1CC(OC(=O)NCCc2ccc(F)cc2)CC2(CCCC(COC(=O)NCCOc3ccccc3)O2)O1 (stereo partly specified),0.679 (inactive),0.31,-2.02,-6.97 (inactive)
CC(C)CON=C1[C@H]2CCn3c(=O)n(Cc4cc5c(cc4Cl)OCO5)c(=O)n3[C@H]2[C@H](O)[C@@H]2O[C@H]12,0.26 (inactive),0.368,-1.17,1.8 (inactive)
O=C1C=C[C@@H](O)[C@@H]2[C@@H]3C(=O)N(C[C@@H]4CCCO4)C(=O)[C@@H]3CC[C@@H]12,0.179 (inactive),0.119,0.0136,0.112 (inactive)
O=C(NN=C1C[C@@H](O)[C@@H](O)[C@@H]2[C@@H]3C(=O)N(C[C@@H]4CCCO4)C(=O)[C@@H]3CC[C@@H]12)OCc1ccccc1,1.77 (inactive),0.126,0.263,0.756 (inactive)
O=C1CCCC=C1C(CCc1ccccc1)OC(=O)c1ccc(Br)cc1 (stereo unspecified),0.622 (inactive),-0.198,-0.108,-1.88 (inactive)
